In PubChem BioAssay (NCATS):
Records with an inconclusive call do not appear. Active and inactive are the calls of the source. Calls come from the whole dose curve; as a rule, active = well fitted inhibition curve with a large enough effect; inconclusive = small, poorly fitted or top-dose-only effect; inactive = no such curve, though single readings can be large or run the other way.

Test: Counterscreen qHTS for small molecule stabilizers of the endoplasmic reticulum resident proteome: GLuc-NoTag assay (AID 1508627)
Settings: Gaussia luciferase NoTag secretion counterscreen, luminescence, thapsigargin 100 nM for final 4 h; series mostly up to 76.4 µM
Text: Assay Provider: Brandon K. Harvey Ph.D.
National Institute on Drug Abuse, National Institutes of Health, Baltimore, MD
Endoplasmic reticulum (ER) dysregulation is associated with human pathologies including neurodegenerative, cardiovascular, muscular, and diabetic conditions. Maintenance of ER calcium is critical for functions of the ER and its depletion can lead to loss of ER resident proteins, in a process termed exodosis. Therapeutic compounds capable of attenuating the redistribution of ER proteins under pathological conditions may slow or stop disease progression. To identify such compounds, we performed a quantitative high-throughput screen (qHTS) using the SERCaMP assay, which monitors secretion of ER resident proteins triggered by calcium depletion.
SERCaMP was initially developed as a reporter of ER calcium homeostasis using a Gaussia luciferase with a modified signal peptide and carboxy-terminus (GLuc-SERCaMP), modifications that confer secretion of the reporter in response to ER calcium depletion (Henderson et al., 2014). The assay was used to screen 9,501 compounds, including a collection of drugs approved by the FDA (US), EMA (EU), NHI (Japan), and HC (Canada) regulatory agencies (Huang et al., 2011). Since the SERCaMP reporter reflects the exodosis phenomenon (Trychta et al., 2018a), compounds identified in the screen have the potential to prevent exodosis by different mechanisms such as stabilizing ER calcium or augmenting ERS retrieval.
1. Henderson, M.J., Wires, E.S., Trychta, K.A., Richie, C.T., and Harvey, B.K. (2014). SERCaMP: a carboxy-terminal protein modification that enables monitoring of ER calcium homeostasis. Mol Biol Cell 25, 2828-2839.
2. Huang, R., Southall, N., Wang, Y., Yasgar, A., Shinn, P., Jadhav, A., Nguyen, D.T., and Austin, C.P. (2011). The NCGC pharmaceutical collection: a comprehensive resource of clinically approved drugs enabling repurposing and chemical genomics. Sci Transl Med 3, 80ps16.
3. Trychta, K.A., Back, S., Henderson, M.J., and Harvey, B.K. (2018a). KDEL Receptors Are Differentially Regulated to Maintain the ER Proteome under Calcium Deficiency. Cell Rep 25, 1829-1840 e1826.
SEQUENCE No. (1, 2, 3, etc.); […] (e.g., Cells, Incubation, Reagent, etc.); VALUE and DESCRIPTION.
1; Reagent; 5 uL; 1000 SH-SY5Y cells per wells
3; Compound; 23 nL; Control inhibitor / compound library
5; Reagent; 100 nM; Thapsigargin
7; Reagent; 1 uL; 0.5x coelenterazine
8; Detection; Luminescence; ViewLux imaging system
NOTES (numbers refer to sequence above)
1; SH-SY5Y human neuroblastoma cells stably expressing the constitutively secreted GLuc (SH-SY5Y-GLuc-NoTag) cells were seeded in 1,536 well white tissue culture treated plates (Corning, Cat# 7464) in DMEM-high glucose-sodium pyruvate (ThermoFisher Scientific, Cat #10569) supplemented with 10% bovine growth serum (Hyclone), 10 U/ml penicillin (Gibco), 10 ug/ml streptomycin (Gibco), and 20 mM HEPES.
2; Assay plates were incubated for 5 hour at 37C in a humidified incubator containing 5% CO2.
4; Cells were then incubated for 19 hours at 37C, 5% CO2.
5; Thapsigargin was added at 100 nM to deplete ER calcium stores.
6; Cells were incubated for 4 hour (37 °C, 5% CO2)
7; Gaussia luciferase in the medium was measured by adding 1 ul of 0.5x coelenterazine (final concentration 0.07x) prepared in Gaussia Luciferase Glow Assay Buffer (Pierce), without addition of the Cell Lysis Buffer Reagent.
8; Luminescence was measured using a ViewLux CCD imaging system (Perkin Elmer) equipped with clear filters. […] The same controls were also used for the calculation of the Z' factor, a measure of assay quality control, as previously described (Zhang et al., 1999). For the initial validation of activity in the SERCaMP assays, hits from the primary screen were assayed again at 11-concentrations (1.3 nM - 76.6 uM). SH-SY5Y-GLuc-SERCaMP cells were assayed for ER Ca2+ depletion as outlined above.
1. Zhang, J.H., Chung, T.D., and Oldenburg, K.R. (1999). […]

Compound	outcome
O=C(O)[C@@H]1CSC(c2cccnc2)N1 (stereo not given in full)	inactive
c1ccc(N2CC[C@@]3(CCCNC3)C2)cc1	inactive
c1ccc(N2CCC3(CCNCC3)CC2)nc1	inactive
c1ccc(N2CCCC3(CCNCC3)C2)cc1	inactive
c1cc(CN2CCCC3(CCNCC3)C2)ccn1	inactive
c1ccc(N2CCCC3(CCNCC3)C2)nc1	inactive
COc1ccc(NC(=O)N2CCCC3(CCN(C(=O)Oc4ccccc4)CC3)C2)cc1	inactive
CC(=O)C1=C(O)C2C3c4c[nH]c5cccc(c45)CC3C(C)(C)N2C1=O (stereo not given)	inactive
c1cnc(N2CCC3(CCNCC3)CC2)nc1	inactive
CC(C)C1C(=O)N2CCC[C@H]2[C@]2(O)O[C@](NC(=O)[C@@H]3C=C4c5cccc6[nH]cc(c56)C[C@H]4N(C)C3)(C(C)C)C(=O)N12 (stereo not given in full)	inactive
